Inconclusive results are not listed. Activity calls are given as the source filed them. Calls come from the whole dose curve; as a rule, active = well fitted curve in the direction sought with a large enough effect; inconclusive = small, poorly fitted or top-dose-only effect, or another doubt; inactive = no such curve, though single readings can be large; an effect the other way counts as inactive or inconclusive.
Potency is the fitted concentration of half-maximal effect.

The nature of the first test: qHTS of pediatric cancer cell lines to identify multiple opportunities for drug repurposing: Confirmatory screen for A673 cells (AID 1347110).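 Note: cells exposed to compound for 48 h before the viability read; nearly all actives have a fitted effect of over 65% in size.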 Conditions: A673 Ewing sarcoma cell viability; series mostly up to 45.9 µM. The gist of the method:
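A673 cells at 500-1,000 cells/well were dosed 5 h after plating, in dilution series up to 46 uM final; primary runs used 8 or 11 points and confirmatory runs used 11 points. Viability was read by CellTiter-Glo luminescence after 48 h, against DMSO and 2.3 uM bortezomib controls.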
For the compound `Cc1ccccc1-n1c(Cn2nc(-c3cccc(O)c3)c3c(N)ncnc32)nc2cccc(C)c2c1=O`, the Potency was 7.37 µM (active).
Still for that read-out and setting: next, `CCC[C@H](Nc1nc(-c2ccc(NC(=O)NCC)c(OC)c2)ncc1C)c1cccnc1`: 0.233 µM (active); `Cc1cccc(-c2[nH]c(C(C)(C)C)nc2-c2ccc3c(c2)OCO3)n1`: 13.1 µM (active); `CCN(CCO)CCCOc1ccc2c(Nc3cc(CC(=O)Nc4cccc(F)c4)[nH]n3)ncnc2c1`: 10.4 µM (active).
Still for that read-out and setting: for `CC[C@H](NC(=O)[C@H](C)NC)C(=O)N1C[C@@H](O)C[C@H]1Cc1c(-c2[nH]c3cc(F)ccc3c2C[C@H]2C[C@H](O)CN2C(=O)[C@H](CC)NC(=O)[C@H](C)NC)[nH]c2cc(F)ccc12` the value was 7.37 µM (active); for `CC1(COc2ccc3c(c2)ncn3-c2ccc3cccc(N4CCC(N)CC4)c3n2)COC1`, 7.37 µM (active).
As for `Nc1ccn([C@@H]2O[C@H](CO)[C@@H](O)[C@H]2O)c(=O)n1`, the Potency is 0.657 µM (active).
Still for that read-out and setting: next, `COc1cc([C@@H]2c3cc4c(cc3[C@@H](O[C@@H]3O[C@@H]5CO[C@@H](C)O[C@@H]5[C@H](O)[C@@H]3O)[C@H]3COC(=O)[C@H]23)OCO4)cc(OC)c1O`: 4.65 µM (active); `CON(C)C(=O)N1N=C(c2cc(F)ccc2F)S[C@]1(CCCN)c1ccccc1`: 0.0104 µM (active).
Take `C[C@@H]1C[C@H]2[C@@H]3CCC4=CC(=O)C=C[C@]4(C)[C@@]3(F)[C@@H](O)C[C@]2(C)[C@@]1(O)C(=O)CO`: the Potency entry is “inactive”.
The same measure, in the same setting: next, `C[C@H](c1ccc(F)cc1CCCC(=O)O)N(c1cc(F)ccc1F)S(=O)(=O)c1ccc(Cl)cc1`: “inactive”.
On the same count and under the same terms, next, `CN(C(Cc1ccc(OS(=O)(=O)c2cccc3cnccc23)cc1)C(=O)N1CCN(c2ccccc2)CC1)S(=O)(=O)c1cccc2cnccc12` (stereo unspecified): “inactive”.
As to `Cc1ccc(C(=O)N(CCCN)[C@@H](c2nc3cc(Cl)ccc3c(=O)n2Cc2ccccc2)C(C)C)cc1`, the Potency is 0.0076 µM (active).
Take `Cc1csc(-c2nnc(Nc3ccc(Oc4ncccc4-c4ccnc(N)n4)cc3)c3ccccc23)c1`: the Potency is 9.27 µM (active).
Still for that read-out and setting: next, `Cc1ccc(C(=O)N(CCCN)[C@@H](c2oc3cc(Cl)ccc3c(=O)c2Cc2ccccc2)C(C)C)cc1`: 0.0019 µM (active).
Still for that read-out and setting: next, `COC(=O)Nc1ccc(-c2nc(N3CCOCC3)c3cnn(C4CCN(C(=O)OC)CC4)c3n2)cc1`: 2.93 µM (active); `O=C1Nc2ccc(I)cc2C1=Cc1cc(Br)c(O)c(Br)c1`: 11.7 µM (active).

The next test can be described thus: qHTS of pediatric cancer cell lines to identify multiple opportunities for drug repurposing: Confirmatory screen for SK-N-MC cells (AID 1347111).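 Note: cells exposed to compound for 48 h before the readout; nearly all actives have a fitted effect of over 70% in size.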 The following applies: SK-N-MC cell viability; series mostly up to 45.9 µM. The gist of the method: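 Seed 500-1,000 cells/well; rest 5 h at 37 degrees C. Pin-transfer compounds, 11-point titration. Incubate 48 h. Add CellTiter-Glo, 15 min RT, read luminescence.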
(qHTS replaces the single test concentration by a dilution series.)
On to `C[C@@H]1[C@H](O)[C@@H](C)C=CC=CC=CC=CC=CC=CC=C[C@H](O[C@@H]2O[C@H](C)[C@H](O)[C@H](N)[C@@H]2O)C[C@@H]2O[C@](O)(C[C@@H](O)C[C@@H](O)[C@H](O)CC[C@@H](O)C[C@@H](O)CC(=O)O[C@H]1C)C[C@H](O)[C@@H]2C(=O)O`, for which the Potency is 10.4 µM (active).
Consider `CCC[C@H](N[C@@H](C)C(=O)N1[C@@H]2CCCC[C@H]2C[C@H]1C(=O)O)C(=O)OCC`, for which the Potency entry was “inactive”.
On the same count and under the same terms, next, `O=c1[nH]nc(OCCCc2ccc(Cl)cc2)c(NCc2cccnc2)c1Br`: 16.5 µM (active); `CCC(=O)OCC(=O)[C@@]1(OC(=O)CC)[C@@H](C)C[C@@H]2[C@H]3CCC4=CC(=O)C=C[C@]4(C)[C@@]3(F)[C@@H](O)C[C@@]21C`: “inactive”.
In the case of `CC[C@]1(O)C[C@H]2CN(CCC3=c4ccccc4=N[C]3[C@@](C(=O)OC)(c3cc4c(cc3OC)N(C)[C@H]3[C@@](O)(C(N)=O)[C@H](O)[C@]5(CC)C=CCN6CC[C@]43[C@@H]65)C2)C1`, the Potency is 0.117 µM (active).
`CCC(C)SSc1ncc[nH]1` (stereo unspecified): the Potency is 8.27 µM (active).
On the same count and under the same terms, for `CCC(c1ccc(O)cc1)C(CC)c1ccc(O)cc1` (stereo unspecified) the value was 9.27 µM (active); for `CC(C)n1c(C=C[C@H](O)C[C@H](O)CC(=O)O)c(-c2ccc(F)cc2)c2ccccc21`, 23.3 µM (active).
With `CC1CNc2c(cccc2S(=O)(=O)N[C@@H](CCCN=C(N)N)C(=O)N2CC[C@@H](C)C[C@@H]2C(=O)O)C1` (stereo partly specified), the Potency is 20.8 µM (active).
Still for that read-out and setting: for `C[C@@]1(c2cc(-c3cncnc3)c(F)cc2F)CCSC(N)=N1` the value was 7.37 µM (active).
On to `CCOC(=O)[C@H](CCc1ccccc1)N[C@@H](C)C(=O)N1CCCC1C(=O)O` (stereo partly specified), for which the Potency was 14.7 µM (active).
On the same count and under the same terms, next, `CC1=C(CC(=O)O)c2cc(F)ccc2C1=Cc1ccc(S(C)=O)cc1` (stereo unspecified): “inactive”; `CSc1cccc(Nc2ncc3cc(-c4c(Cl)cccc4Cl)c(=O)n(C)c3n2)c1`: 2.61 µM (active).
With `Cc1cccc(-c2[nH]c(C(C)(C)C)nc2-c2ccc3c(c2)OCO3)n1`, the Potency was 7.37 µM (active).
Same read-out and setting: next, `CCN(CCO)CCCOc1ccc2c(Nc3cc(CC(=O)Nc4cccc(F)c4)[nH]n3)ncnc2c1`: 0.104 µM (active); `Nc1ccn([C@@H]2O[C@H](CO)[C@@H](O)[C@H]2O)c(=O)n1`: 2.61 µM (active).
Regarding `COc1cc([C@@H]2c3cc4c(cc3[C@@H](O[C@@H]3O[C@@H]5CO[C@@H](C)O[C@@H]5[C@H](O)[C@@H]3O)[C@H]3COC(=O)[C@H]23)OCO4)cc(OC)c1O`, the Potency was 1.04 µM (active).
Regarding `CON(C)C(=O)N1N=C(c2cc(F)ccc2F)S[C@]1(CCCN)c1ccccc1`, the Potency is 0.0093 µM (active).
As to `CN(C(Cc1ccc(OS(=O)(=O)c2cccc3cnccc23)cc1)C(=O)N1CCN(c2ccccc2)CC1)S(=O)(=O)c1cccc2cnccc12` (stereo unspecified), the Potency is 2.93 µM (active).
As to `Cc1ccc(C(=O)N(CCCN)[C@@H](c2nc3cc(Cl)ccc3c(=O)n2Cc2ccccc2)C(C)C)cc1`, the Potency was 0.024 µM (active).
On to `Cc1csc(-c2nnc(Nc3ccc(Oc4ncccc4-c4ccnc(N)n4)cc3)c3ccccc23)c1`, for which the Potency was 0.0261 µM (active).
Take `Cc1ccc(C(=O)N(CCCN)[C@@H](c2oc3cc(Cl)ccc3c(=O)c2Cc2ccccc2)C(C)C)cc1`: the Potency is 0.0059 µM (active).
As for `COC(=O)Nc1ccc(-c2nc(N3CCOCC3)c3cnn(C4CCN(C(=O)OC)CC4)c3n2)cc1`, the Potency was 4.65 µM (active).
Same read-out and setting: for `O=C1Nc2ccc(I)cc2C1=Cc1cc(Br)c(O)c(Br)c1` the value was “inactive”.

The values above are taken from PubChem BioAssay (NCATS).
